Screens: PubChem BioAssay, National Center for Advancing Translational Sciences (NCATS)
Pf Dd2 inh: inhibitors of Plasmodium falciparum Dd2 growth; P. falciparum Dd2 growth, SYBR Green, 72 h; Potency, µM (titrated, usually from 28.9 µM), usual class: inhibitors; actives 4.3% (n = 120,000); AID 1347417; active means well fitted inhibition curve with a large enough effect; further: nearly all actives have a fitted effect of over 65% in size
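Readout: SYBR Green fluorescence, 485 nm excitation, 535 nm emission, after ~16 h lysis at 37C. Before that, Dd2-infected red cells (2.5% hematocrit) grew 72 h with compound, 29 uM top final concentration.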
Of the large screens only hits and unclear results are named; the others gave an inactive call. The full list was thinned out, with hits kept by preference.

COc1ccc(C(=O)Nc2ccnn2C2CCN(c3nccc(N)n3)CC2)cc1	none
CNC(=O)[C@@H](Cc1ccccc1)N1CCC[C@H]1C(=O)N1CCOCC1	none
CN(C(=O)c1cc(COc2ccc3c(c2)OCO3)[nH]n1)C1CCOC1 (stereo not drawn)	none
COC1CCCN(c2ncc(C(C)(C)C(=O)O)c(N3CCOCC3)n2)C1 (stereo not drawn)	none
CC(=O)NCCC(=O)N1CCCCC1C(=O)Nc1ccc(-n2nc(C)cc2C)cc1 (stereo not drawn)	none
Cc1ccc(-c2nnc(Nc3ccc(O)cc3)c3ccccc23)cc1S(=O)(=O)N1CCCCC1	Pf Dd2 inh 10µM
CC(C)NC(=O)c1cc2n(n1)CC(c1ccc3c(c1)OCO3)OC2 (stereo not drawn)	none
CC(C)(O)CCc1ccc(CN2CCN([C@H]3CCCC[C@@H]3O)CC2)cc1	none
O=C(c1ccccc1C(F)(F)F)N1CCC(n2cnnc2C2CC2)CC1	none
O=C(c1ccc2c(c1)OCO2)N1CCC(Cc2nc(-c3ccccc3)no2)CC1	none
COc1ccccc1C(=O)Nc1cccc(-c2nnc3n2CCCC3)c1	Pf Dd2 inh 4.47µM
Cc1cn2nnc(C(=O)NCc3ccncc3)c2c(=O)[nH]1	none
CC1=C[C@@H](CNC(=O)c2ccccc2)[C@H](C(C)C)C[C@H]1CC(=O)N1CCN(C)CC1	none
O=C(c1ccccc1F)N1CCC2(CC1)COc1ccccc1NC2=O	none
Cc1ccc(N2C(=S)N[C@H]3[C@@H](O)[C@H](O)C[C@@H](C(=O)N4CCCCC4)[C@H]32)cc1	none
CN1CCCN(C(=O)CCc2ccccc2)c2ccccc21	none
O[C@@H]1C[C@@H](c2nc(-c3ccc4c(c3)OCO4)no2)N(Cc2cc3ccccc3o2)C1	none
COc1ccc(Cn2c(=O)[nH]c3cc(C(=O)N4CCN(c5ccccc5)CC4)ccc3c2=O)cc1	none
CCCS(=O)(=O)c1nc(S(=O)(=O)c2ccc(C)cc2)c(N(CC)CC)s1	none
Cc1ncsc1CCCNc1nc(-c2ccccn2)nc2c1CCNCC2	none
CCOC(=O)c1[nH]c2c(c1Cc1ccccc1C)C(=O)CC(c1ccccc1)C2 (stereo not drawn)	Pf Dd2 inh 8.9µM
CCn1c2c(c(=O)n1Cc1ccccc1)CCN(C(=O)c1cn[nH]c1)C2	none
CCOc1ccc(CC(=O)N2CCC(Cc3nc(-c4ccc(OC)cc4)no3)CC2)cc1	Pf Dd2 inh 8.91µM
COc1ccccc1C(=O)NC[C@@H]1C=C(C)[C@H](CC(=O)NCc2ccccn2)C[C@H]1C(C)C	none
Cc1cccc(NC(=O)NC2CCN(C(=O)N3CC4CC(C3)[C@H]3CCCC(=O)N3C4)CC2)c1 (stereo partly drawn)	none
COc1cccc(N2C(=O)NC(=NC3CCCCC3)C23CCN([S+](=O)([O-])c2cccs2)CC3)c1	none
CCC(CC)CN1C[C@]23C=C[C@H](O2)C(C(=O)N2CC(n4nc(C)cc4C)C2)C3C1=O (stereo partly drawn)	none
CCOC(=O)C1=C(C)N=C2SC=C(CC(=O)NC3CC3)N2C1c1cccc([N+](=O)[O-])c1 (stereo not drawn)	none
CC(C)N1CCC(O)(c2csc(CN3CCOCC3)n2)CC1	none
COc1ccccc1N1CCN(C(=O)Cn2c(=O)nc(-c3ccccc3)c3ccccc32)CC1	Pf Dd2 inh 11µM
O=C(NC1CC1)c1ccnc2[nH]ccc12	none
COCc1cn(C[C@H]2C[C@@H](NC(=O)Cc3cccc(OC)c3)[C@H](O)[C@@H]2O)nn1	none
CCN1CCN(c2ncc3c(n2)CCN(Cc2ccc(C)s2)C3)CC1	none
CCN1CCC(N(Cc2ccc(F)cc2)C(=O)Nc2ccc(C)c(F)c2)CC1	Pf Dd2 inh 11µM
Cc1ccc(C(=O)N2CCN(c3cc(-c4cccs4)[nH]n3)CC2)c(C)c1	none
COCC1CN(C(C)=O)CC12CCN(Cc1c(C)n[nH]c1C)CC2 (stereo not drawn)	none
Cc1ccc(-c2ccc3nnc(CNC(=O)C4(c5ccccc5)CC4)n3n2)cc1	none
CCOc1ccc2c(c1)NC(c1ccc(OCC)c(OCC)c1)=NC(c1ccc(F)cc1)=N2	Pf Dd2 inh 13µM
CCc1ccc(NC(=O)CSc2nc(-c3ccccc3)c(C#N)c(=O)[nH]2)cc1	none
Cc1cccc2nnc(N3CCCN(C(=O)c4ccccc4Cl)CC3)n12	none
Cc1oc2c(c1C(=O)N(C)C)CN(C(=O)CCc1ccccc1)CC2	Pf Dd2 inh 6.3µM
Cc1cnc(C(=O)NCCc2ncc(C)n2C2CC2)cn1	none
CC(C)c1nnc(C2CN(C(=O)CCC3CCCCC3)CC23CCOCC3)o1 (stereo not drawn)	none
COCC(=O)N(C1CCOCC1)C1CCN(C(=O)c2ccc(F)cc2F)CC1	none
CC(C)c1nc2c(c(-c3ccc(O)cc3)n1)CN(Cc1cccnc1)CC2	none
CS(=O)(=O)c1ccc(-c2cnc([C@@H]3COCCN3C3CCNCC3)[nH]2)cc1	none
CN(C)c1cc(N2CCCC(NC(=O)Cc3ccc(F)cc3)C2)ncn1 (stereo not drawn)	none
COCc1ccc(C(=O)N2CCn3nc(CCC(=O)NC4CC4)cc3C2)o1	none
COc1ccc(NC(=O)CN2C(=O)NC3(CCC(C)CC3)C2=O)cc1OC (stereo not drawn)	none
COc1ccc(S(=O)(=O)N2CCc3nnc([C@@H]4C[C@@H](O)CN4C)n3CC2)cc1	none
COc1ccc(CN2CCc3ncc(C(=O)N4CCC(c5ccccc5)CC4)n3CC2)cn1	none
Cc1cc(OCC(=O)Nc2cc(-c3nc4ncccc4o3)ccc2C)ccc1Cl	Pf Dd2 inh 10µM
CCn1c2ccccc2c2cc(CN3CCN(Cc4ccccc4F)CC3)ccc21	none
CN(Cc1ccc(F)cc1)S(=O)(=O)c1cccc(C(F)(F)F)c1	none
CCCCNc1sc(S(=O)(=O)CC)nc1S(=O)(=O)c1ccc(C)cc1	Pf Dd2 inh 11.2µM
O=C(CC(F)(F)F)N1CCOc2ccc(CN3CCc4ccccc4C3)cc2C1	none
COCC(=O)N1CC(F)(F)C[C@H]1c1nc(-c2cccnc2)no1	none
O=C1[C@H]2CN(Cc3cccc(Cl)c3F)C[C@H]2C(=O)N1CCc1ccccc1	none
CCC(=O)N1c2ccccc2CC1C(=O)NCCCN1CCN(c2ccc(OC)cc2)CC1 (stereo not drawn)	none
CCCCCCN1CCC2(CC1)Cc1ccccc1CNC2=O	none
CCOc1ccc(NC(=O)C2CCN(c3nnc(C)c4c(C)n(-c5ccccc5)nc34)CC2)cc1	none
Cc1cnc(CC2CCN(C(=O)C3CC3)CC2)n1Cc1ccccc1	Pf Dd2 inh 6.3µM
O=C(O)C1=NOC2CN(CC3CCOCC3)CC12 (stereo not drawn)	none
CC(=O)c1ccc(N2CCN(C(=O)c3ccc(Cn4c(=O)[nH]c5ccccc5c4=O)cc3)CC2)cc1	Pf Dd2 inh 7.9µM
Cc1ccc(C#N)c(N2CCN(C3CCCC3)C(CCO)C2)n1 (stereo not drawn)	none
O=C(c1ccc(N2CCCC2=O)cc1)N1CCC2(CC1)OCCCC2O (stereo not drawn)	none
N#Cc1ccc(C(=O)NC2CCN(c3cc(-c4ccc(Cl)cc4)[nH]n3)C2)cc1 (stereo not drawn)	Pf Dd2 inh 7.94µM
O=C(C1CC1)N1CC[C@](O)(c2ccccc2)[C@H](N2CCCC2)C1	none
CC(Oc1ccccc1)C(=O)NCc1nnc2ccc(-c3ccc(F)cc3)nn12 (stereo not drawn)	none
Cc1ccc(C)c(Cn2c(=O)n(Cc3ccc4c(c3)OCO4)c(=O)c3oc4ccccc4c32)c1	none
CCOc1ccc(NC(=O)NCc2c(-n3cccc3)sc3c2CCCC3)cc1	none
COc1ccc(Cl)cc1S(=O)(=O)N1CCC(OC2CCN(C)CC2)CC1	Pf Dd2 inh 3.16µM
CCC(C)NC(=O)Cc1csc2nc(C)c(-c3cc(C)n(-c4ccc(C)cc4C)n3)c(=O)n12 (stereo not drawn)	none
OC1(c2csc(CN3CCN(c4ccccn4)CC3)n2)CCNCC1	none
Cc1ccc(CN2C(=O)[C@@H]3C[C@@H](O)CN3C3(CN(CCC(C)C)C3)C2=O)o1	Pf Dd2 inh 11µM
Cc1ccc(/C=C/c2nc3ccccc3[nH]2)cc1	Pf Dd2 inh 10µM
